Targets with a hit are over-represented here; the source holds about 7,900 in all. About 0.6% of all pairs of compound and target were hits. Values without a mark were called inactive.

Our source for the log2 fold change values is the supplement of paper PMC10849652.

Chain of UniProt Q12906 (Q12906 whole entry, looked up): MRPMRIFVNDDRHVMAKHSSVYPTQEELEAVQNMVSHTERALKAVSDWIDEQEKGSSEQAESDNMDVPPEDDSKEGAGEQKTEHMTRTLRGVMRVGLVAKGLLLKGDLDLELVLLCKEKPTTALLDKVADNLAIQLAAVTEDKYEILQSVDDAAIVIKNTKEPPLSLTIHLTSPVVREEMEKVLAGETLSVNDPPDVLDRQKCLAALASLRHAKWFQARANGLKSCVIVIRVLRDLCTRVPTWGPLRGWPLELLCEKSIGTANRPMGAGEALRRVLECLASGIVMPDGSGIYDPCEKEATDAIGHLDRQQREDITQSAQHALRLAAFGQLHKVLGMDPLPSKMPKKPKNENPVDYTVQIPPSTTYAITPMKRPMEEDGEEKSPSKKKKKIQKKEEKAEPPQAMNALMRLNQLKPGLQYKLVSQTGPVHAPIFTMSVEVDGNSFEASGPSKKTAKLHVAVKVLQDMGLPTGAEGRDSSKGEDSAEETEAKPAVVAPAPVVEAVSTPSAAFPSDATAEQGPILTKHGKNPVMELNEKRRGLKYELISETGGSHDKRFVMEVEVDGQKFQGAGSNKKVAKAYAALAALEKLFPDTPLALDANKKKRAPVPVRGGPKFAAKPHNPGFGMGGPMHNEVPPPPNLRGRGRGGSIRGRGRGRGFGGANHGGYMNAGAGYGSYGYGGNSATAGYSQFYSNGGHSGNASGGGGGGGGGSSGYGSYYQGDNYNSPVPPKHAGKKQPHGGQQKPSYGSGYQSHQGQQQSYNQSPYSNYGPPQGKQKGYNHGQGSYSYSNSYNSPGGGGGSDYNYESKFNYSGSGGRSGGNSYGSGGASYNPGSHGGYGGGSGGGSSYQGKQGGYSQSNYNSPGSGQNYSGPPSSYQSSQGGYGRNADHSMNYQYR
Chain of UniProt Q14681 (Q14681 whole entry, looked up): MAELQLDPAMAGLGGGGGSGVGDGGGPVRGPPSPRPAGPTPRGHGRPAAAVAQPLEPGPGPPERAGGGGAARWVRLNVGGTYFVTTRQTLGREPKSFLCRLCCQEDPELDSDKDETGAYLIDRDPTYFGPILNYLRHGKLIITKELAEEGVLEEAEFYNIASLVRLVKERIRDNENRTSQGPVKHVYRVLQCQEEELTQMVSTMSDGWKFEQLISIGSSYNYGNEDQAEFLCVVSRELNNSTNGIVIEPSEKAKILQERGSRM
Chain of UniProt Q8IWA4 (Q8IWA4 whole entry, looked up): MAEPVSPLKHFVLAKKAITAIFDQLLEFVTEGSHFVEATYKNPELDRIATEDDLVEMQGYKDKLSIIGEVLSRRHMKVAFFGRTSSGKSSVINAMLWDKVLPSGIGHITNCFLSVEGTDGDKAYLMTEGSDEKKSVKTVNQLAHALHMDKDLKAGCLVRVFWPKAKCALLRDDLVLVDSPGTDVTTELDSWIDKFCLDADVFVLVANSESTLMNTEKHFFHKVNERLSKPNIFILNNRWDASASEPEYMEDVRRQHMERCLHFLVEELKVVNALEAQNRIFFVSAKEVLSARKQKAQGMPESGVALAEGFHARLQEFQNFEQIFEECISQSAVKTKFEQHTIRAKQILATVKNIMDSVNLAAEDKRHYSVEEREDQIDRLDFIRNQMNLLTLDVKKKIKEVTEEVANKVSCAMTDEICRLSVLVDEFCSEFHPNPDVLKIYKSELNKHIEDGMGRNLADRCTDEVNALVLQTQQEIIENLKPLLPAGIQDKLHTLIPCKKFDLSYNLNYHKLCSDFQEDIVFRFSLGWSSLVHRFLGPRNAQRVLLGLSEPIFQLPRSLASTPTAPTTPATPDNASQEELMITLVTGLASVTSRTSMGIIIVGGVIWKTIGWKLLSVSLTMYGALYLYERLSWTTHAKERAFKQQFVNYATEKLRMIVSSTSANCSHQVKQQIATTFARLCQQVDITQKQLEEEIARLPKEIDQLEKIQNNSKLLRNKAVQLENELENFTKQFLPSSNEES
Chain of UniProt Q08431 (Q08431 whole entry, looked up): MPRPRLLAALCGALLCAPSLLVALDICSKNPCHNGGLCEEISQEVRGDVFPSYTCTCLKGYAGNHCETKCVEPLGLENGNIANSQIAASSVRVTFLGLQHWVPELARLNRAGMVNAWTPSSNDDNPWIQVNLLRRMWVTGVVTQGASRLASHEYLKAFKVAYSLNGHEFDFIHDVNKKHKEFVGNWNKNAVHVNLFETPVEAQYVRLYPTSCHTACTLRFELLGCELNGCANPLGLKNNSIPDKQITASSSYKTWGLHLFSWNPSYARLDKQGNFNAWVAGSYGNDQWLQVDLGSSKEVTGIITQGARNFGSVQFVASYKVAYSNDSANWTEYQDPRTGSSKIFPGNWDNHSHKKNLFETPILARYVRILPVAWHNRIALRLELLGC
Chain of UniProt Q14693 (Q14693 whole entry, looked up): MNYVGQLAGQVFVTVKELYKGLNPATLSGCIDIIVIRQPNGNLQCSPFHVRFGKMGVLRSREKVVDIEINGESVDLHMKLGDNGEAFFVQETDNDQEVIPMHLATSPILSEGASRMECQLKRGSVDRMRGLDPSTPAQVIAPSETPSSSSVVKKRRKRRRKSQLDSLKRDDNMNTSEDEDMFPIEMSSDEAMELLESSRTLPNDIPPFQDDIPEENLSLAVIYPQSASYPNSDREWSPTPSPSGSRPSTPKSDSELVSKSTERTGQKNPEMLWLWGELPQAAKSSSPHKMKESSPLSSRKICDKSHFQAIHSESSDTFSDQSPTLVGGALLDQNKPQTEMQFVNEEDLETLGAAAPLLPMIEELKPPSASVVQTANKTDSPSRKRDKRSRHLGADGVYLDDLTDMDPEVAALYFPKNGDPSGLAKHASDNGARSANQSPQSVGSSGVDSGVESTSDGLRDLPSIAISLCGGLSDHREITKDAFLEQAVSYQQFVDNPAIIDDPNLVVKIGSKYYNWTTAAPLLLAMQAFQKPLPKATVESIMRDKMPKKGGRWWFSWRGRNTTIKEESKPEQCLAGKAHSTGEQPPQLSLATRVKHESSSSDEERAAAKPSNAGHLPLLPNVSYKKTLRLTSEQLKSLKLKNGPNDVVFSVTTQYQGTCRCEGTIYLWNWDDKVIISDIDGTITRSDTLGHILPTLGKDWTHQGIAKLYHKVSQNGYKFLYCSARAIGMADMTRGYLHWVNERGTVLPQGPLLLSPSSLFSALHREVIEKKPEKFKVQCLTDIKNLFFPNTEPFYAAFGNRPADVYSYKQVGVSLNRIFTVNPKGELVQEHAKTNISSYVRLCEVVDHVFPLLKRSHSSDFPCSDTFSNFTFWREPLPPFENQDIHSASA
Chain of UniProt Q6P1A2 (Q6P1A2 whole entry, looked up): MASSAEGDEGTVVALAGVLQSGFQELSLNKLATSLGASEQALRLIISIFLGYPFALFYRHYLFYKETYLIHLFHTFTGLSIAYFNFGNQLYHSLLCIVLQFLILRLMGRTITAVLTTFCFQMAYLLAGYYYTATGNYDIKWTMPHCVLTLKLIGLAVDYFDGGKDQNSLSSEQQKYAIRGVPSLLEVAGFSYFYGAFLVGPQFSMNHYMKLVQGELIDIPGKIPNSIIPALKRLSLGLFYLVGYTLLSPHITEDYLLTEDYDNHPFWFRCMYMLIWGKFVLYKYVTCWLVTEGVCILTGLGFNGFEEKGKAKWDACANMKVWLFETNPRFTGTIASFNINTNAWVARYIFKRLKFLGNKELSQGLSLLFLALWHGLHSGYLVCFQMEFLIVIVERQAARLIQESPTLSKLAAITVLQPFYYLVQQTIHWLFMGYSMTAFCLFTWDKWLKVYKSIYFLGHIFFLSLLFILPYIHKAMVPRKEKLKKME
Chain of UniProt Q32MZ4 (Q32MZ4 whole entry, looked up): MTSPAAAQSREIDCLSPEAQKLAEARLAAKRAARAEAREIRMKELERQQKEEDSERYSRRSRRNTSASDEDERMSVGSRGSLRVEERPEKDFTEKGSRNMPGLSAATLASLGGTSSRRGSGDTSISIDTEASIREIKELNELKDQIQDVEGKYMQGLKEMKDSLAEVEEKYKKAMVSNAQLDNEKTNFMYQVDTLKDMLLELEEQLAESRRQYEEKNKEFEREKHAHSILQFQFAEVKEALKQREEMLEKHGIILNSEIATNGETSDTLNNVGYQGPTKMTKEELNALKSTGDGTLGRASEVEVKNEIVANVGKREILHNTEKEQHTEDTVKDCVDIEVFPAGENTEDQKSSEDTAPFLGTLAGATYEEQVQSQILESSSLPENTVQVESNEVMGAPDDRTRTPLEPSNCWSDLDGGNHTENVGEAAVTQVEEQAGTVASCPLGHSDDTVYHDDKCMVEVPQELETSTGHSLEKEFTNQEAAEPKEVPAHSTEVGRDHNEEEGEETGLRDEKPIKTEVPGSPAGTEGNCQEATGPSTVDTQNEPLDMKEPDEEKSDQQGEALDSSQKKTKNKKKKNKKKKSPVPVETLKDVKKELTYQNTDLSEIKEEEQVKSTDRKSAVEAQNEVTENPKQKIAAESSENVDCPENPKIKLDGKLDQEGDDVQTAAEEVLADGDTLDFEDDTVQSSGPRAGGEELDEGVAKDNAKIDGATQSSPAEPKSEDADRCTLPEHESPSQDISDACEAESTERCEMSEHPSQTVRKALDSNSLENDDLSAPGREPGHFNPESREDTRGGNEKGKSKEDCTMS
Chain of UniProt O95372 (O95372 whole entry, looked up): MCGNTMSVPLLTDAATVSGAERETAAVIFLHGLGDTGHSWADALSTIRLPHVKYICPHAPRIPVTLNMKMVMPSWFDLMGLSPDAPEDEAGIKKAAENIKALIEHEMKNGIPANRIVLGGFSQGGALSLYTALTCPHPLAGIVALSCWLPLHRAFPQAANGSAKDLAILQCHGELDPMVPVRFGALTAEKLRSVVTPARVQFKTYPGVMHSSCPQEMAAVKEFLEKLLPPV
Chain of UniProt P14174 (P14174 whole entry, looked up): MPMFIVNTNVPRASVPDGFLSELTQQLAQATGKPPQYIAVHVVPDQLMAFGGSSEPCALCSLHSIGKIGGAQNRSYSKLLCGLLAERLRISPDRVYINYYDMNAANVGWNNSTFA

Compound in the assay: CS(=O)(=O)c1ccc(-c2cnc(N)c(C(=O)Nc3ccccc3)n2)cc1
Nature of the assay: log2 fold change, soluble protein after heating vs DMSO (PISA); higher = thermal stabilisation; K562 cells, 10 uM, 30 min; active = over 0.2 and 3.5 SD of the protein, either way, in both replicates (recomputed). Put shortly: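 K562 cells at 2×10^6 cells/mL were given 10 μM compound for 30 min. Aliquots then went through 3 min of heating across 48°C-58°C, were pooled, and were extracted in PBS with 0.5% NP-40 at 4°C, and the supernatant after 21,000xg for 90 min was quantified by TMTpro 16plex LC-MS/MS with channel sums equalised. Thermal stability relative to control samples, from duplicates, is given as log2 fold change.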
For the target MIEF1 (UniProt Q9NQG6), the log2 fold change was 0.088.
Consider LDAH isoform 2 (UniProt Q9H6V9), for which the log2 fold change is 0.052.
Turning to MAPKAPK2 (UniProt P49137), the log2 fold change is -0.032.
Take LIAS (UniProt O43766): the log2 fold change is 0.035.
Under MFSD5 isoform 2 (UniProt Q6N075) stands 0.069; under LARP4B (UniProt Q92615), -0.066; under LAMP2 (UniProt P13473), 0.055.
Under MAGEC2 (UniProt Q9UBF1) stands 0.008; under IGFBP4 (UniProt P22692), -0.066; under ILF3 isoform 7 (UniProt Q12906), -0.159.
With LTV1 (UniProt Q96GA3) the figure was 0.006; with MICU2 (UniProt Q8IYU8), 0.014.
In the case of MCUR1 (UniProt Q96AQ8), the log2 fold change was 0.041.
Under KDM1A isoform 2 (UniProt O60341) stands -0.047; under LEMD2 (UniProt Q8NC56), -0.001.
With LRRFIP1 (UniProt Q32MZ4) the figure was -0.005.
As for LPIN1 isoform 7 (UniProt Q14693), the log2 fold change is 0.
Under MFN1 (UniProt Q8IWA4) stands 0.031; under KIF1B isoform 4 (UniProt O60333), 0.002.
Under MFGE8 (UniProt Q08431) stands 0.063.
Under MCCC2 (UniProt Q9HCC0) stands -0.004.
Regarding MICU1 isoform 3 (UniProt Q9BPX6), the log2 fold change is -0.024.
Under LARP1 (UniProt Q6PKG0) stands -0.04; under MEPCE (UniProt Q7L2J0), -0.006; under MAD2L1 (UniProt Q13257), 0.02.
Under KCTD2 (UniProt Q14681) stands 0.178.
With LYPLA2 (UniProt O95372) the figure was -0.028; with INPP5B (UniProt P32019), 0.057.
For the target IPO11 isoform 2 (UniProt Q9UI26), the log2 fold change is 0.037.
Consider MARCKS (UniProt P29966), for which the log2 fold change was 0.022.
Regarding KIF2C (UniProt Q99661), the log2 fold change was -0.016.
On to LPCAT3 (UniProt Q6P1A2), for which the log2 fold change is 0.091.
Under KTN1 (UniProt Q86UP2) stands -0.016; under MIF (UniProt P14174), -0.027.
LUC7L3 (UniProt O95232): the log2 fold change is -0.001.
With LUC7L (UniProt Q9NQ29) the figure was -0.009; with KPNA1 (UniProt P52294), -0.021; with KSR1 (UniProt Q8IVT5), -0.017.
Under MAP2K2 (UniProt P36507) stands 0.013.
